Measurements reported in ChEMBL document CHEMBL1961873, “Compounds: GSK PKIS; Assays: Nanosyn kinase panel” (2012).

Key:
[1] = target: T1, Inhibitor of nuclear factor kappa-B kinase subunit epsilon (Homo sapiens) (UniProt Q14164); settings: at 1 µM;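 further: reported values are averaged percent inhibition figures against human IKKε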
T1 sequence (whole entry): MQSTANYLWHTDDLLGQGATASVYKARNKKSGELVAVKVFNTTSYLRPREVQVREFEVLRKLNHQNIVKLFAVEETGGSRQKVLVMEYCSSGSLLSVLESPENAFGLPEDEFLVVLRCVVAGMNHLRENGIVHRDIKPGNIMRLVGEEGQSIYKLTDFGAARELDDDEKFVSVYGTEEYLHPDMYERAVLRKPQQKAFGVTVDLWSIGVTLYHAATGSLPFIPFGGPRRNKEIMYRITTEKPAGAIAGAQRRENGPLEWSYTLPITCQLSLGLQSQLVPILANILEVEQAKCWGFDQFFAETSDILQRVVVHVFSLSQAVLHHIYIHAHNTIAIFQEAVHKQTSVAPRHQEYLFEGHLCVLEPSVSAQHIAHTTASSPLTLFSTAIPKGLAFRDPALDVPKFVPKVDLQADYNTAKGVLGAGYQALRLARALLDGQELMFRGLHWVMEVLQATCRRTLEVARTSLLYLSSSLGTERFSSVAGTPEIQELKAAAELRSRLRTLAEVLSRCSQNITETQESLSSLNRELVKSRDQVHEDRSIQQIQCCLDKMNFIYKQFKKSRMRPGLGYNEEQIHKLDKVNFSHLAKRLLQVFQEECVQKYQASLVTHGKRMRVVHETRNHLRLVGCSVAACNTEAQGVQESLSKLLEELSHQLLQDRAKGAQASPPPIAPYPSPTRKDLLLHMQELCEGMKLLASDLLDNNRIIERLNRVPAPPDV

[2] = target: T2, Serine/threonine-protein kinase Nek1 (Homo sapiens) (UniProt Q96PY6); settings: at 0.1 µM
T2 sequence (whole entry): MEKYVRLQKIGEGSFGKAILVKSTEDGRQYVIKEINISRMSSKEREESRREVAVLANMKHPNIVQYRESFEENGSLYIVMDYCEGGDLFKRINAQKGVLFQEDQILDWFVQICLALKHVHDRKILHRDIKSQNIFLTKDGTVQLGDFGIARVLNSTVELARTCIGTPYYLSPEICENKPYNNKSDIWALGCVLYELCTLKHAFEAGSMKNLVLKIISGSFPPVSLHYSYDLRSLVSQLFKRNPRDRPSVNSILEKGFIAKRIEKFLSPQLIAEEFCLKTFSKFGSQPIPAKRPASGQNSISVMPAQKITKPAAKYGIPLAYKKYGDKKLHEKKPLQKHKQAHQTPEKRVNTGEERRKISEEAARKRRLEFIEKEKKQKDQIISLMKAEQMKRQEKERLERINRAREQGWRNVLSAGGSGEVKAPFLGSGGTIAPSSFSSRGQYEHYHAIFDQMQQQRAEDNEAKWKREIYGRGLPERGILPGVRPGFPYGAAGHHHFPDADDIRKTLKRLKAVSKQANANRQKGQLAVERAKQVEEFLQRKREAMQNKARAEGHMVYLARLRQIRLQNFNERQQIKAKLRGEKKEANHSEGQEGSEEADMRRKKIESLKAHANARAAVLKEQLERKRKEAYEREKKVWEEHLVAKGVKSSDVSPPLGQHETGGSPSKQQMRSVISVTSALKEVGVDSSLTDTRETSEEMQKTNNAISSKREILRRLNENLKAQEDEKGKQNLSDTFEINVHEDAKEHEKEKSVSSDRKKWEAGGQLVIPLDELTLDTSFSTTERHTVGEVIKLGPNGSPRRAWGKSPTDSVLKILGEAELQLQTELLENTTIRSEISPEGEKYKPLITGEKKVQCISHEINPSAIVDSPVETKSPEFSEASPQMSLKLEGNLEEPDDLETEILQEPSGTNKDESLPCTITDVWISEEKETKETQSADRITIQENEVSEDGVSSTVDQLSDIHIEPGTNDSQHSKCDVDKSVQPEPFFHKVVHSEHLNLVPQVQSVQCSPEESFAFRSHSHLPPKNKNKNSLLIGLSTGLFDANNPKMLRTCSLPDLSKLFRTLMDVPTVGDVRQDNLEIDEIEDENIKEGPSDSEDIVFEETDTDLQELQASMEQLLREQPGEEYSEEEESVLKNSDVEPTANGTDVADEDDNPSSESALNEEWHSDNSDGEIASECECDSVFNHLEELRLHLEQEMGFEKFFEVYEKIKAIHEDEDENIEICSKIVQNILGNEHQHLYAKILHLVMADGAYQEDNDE

[3] = target: T2, Serine/threonine-protein kinase Nek1 (Homo sapiens); settings: at 1 µM
[4] = target: T3, Serine/threonine-protein kinase Nek2 (Homo sapiens) (UniProt P51955); settings: at 0.1 µM
T3 sequence (whole entry): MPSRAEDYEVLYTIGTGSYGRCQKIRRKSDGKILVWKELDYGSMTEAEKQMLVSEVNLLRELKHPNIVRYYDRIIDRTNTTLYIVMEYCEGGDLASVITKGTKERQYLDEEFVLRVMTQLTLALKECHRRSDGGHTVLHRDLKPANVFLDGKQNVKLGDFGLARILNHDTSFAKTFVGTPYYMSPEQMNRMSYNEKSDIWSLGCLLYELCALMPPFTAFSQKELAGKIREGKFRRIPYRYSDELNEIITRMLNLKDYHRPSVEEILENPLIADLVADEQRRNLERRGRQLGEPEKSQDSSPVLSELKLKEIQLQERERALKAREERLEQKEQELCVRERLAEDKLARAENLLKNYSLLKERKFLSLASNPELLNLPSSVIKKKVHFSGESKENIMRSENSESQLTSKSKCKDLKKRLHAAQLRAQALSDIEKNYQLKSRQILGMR

[5] = target: T3, Serine/threonine-protein kinase Nek2 (Homo sapiens); settings: at 1 µM
[6] = target: Serine/threonine-protein kinase Nek6 (Homo sapiens) (UniProt Q9HC98); settings: at 0.1 µM
Serine/threonine-protein kinase Nek6 (Homo sapiens), sequence (Q9HC98 whole entry): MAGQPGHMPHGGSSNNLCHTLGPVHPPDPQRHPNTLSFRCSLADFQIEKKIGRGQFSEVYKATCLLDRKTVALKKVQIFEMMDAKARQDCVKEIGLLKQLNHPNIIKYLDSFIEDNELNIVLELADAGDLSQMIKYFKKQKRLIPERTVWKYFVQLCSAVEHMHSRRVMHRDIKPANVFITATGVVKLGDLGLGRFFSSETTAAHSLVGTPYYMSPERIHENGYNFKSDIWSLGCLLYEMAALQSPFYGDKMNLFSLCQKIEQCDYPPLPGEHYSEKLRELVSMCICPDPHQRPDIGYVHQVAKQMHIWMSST

[7] = target: Serine/threonine-protein kinase Nek6 (Homo sapiens) (UniProt Q9HC98); settings: at 1 µM
[8] = target: Serine/threonine-protein kinase Nek7 (Homo sapiens) (UniProt Q8TDX7); settings: at 0.1 µM
Serine/threonine-protein kinase Nek7 (Homo sapiens), sequence (Q8TDX7 whole entry, looked up): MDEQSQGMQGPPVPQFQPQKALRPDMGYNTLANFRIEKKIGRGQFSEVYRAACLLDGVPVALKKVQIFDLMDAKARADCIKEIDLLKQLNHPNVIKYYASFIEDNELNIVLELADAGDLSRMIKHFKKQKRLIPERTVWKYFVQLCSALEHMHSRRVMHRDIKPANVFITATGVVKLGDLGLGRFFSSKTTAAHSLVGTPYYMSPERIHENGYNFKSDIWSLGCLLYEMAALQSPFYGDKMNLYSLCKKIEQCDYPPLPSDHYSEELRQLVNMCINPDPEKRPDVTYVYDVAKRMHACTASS

[9] = target: Serine/threonine-protein kinase Nek7 (Homo sapiens) (UniProt Q8TDX7); settings: at 1 µM
[10] = target: T4, Serine/threonine-protein kinase Nek9 (Homo sapiens) (UniProt Q8TD19); settings: at 0.1 µM;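 further: reported value is the mean percent inhibition of NEK9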
T4 sequence (whole entry): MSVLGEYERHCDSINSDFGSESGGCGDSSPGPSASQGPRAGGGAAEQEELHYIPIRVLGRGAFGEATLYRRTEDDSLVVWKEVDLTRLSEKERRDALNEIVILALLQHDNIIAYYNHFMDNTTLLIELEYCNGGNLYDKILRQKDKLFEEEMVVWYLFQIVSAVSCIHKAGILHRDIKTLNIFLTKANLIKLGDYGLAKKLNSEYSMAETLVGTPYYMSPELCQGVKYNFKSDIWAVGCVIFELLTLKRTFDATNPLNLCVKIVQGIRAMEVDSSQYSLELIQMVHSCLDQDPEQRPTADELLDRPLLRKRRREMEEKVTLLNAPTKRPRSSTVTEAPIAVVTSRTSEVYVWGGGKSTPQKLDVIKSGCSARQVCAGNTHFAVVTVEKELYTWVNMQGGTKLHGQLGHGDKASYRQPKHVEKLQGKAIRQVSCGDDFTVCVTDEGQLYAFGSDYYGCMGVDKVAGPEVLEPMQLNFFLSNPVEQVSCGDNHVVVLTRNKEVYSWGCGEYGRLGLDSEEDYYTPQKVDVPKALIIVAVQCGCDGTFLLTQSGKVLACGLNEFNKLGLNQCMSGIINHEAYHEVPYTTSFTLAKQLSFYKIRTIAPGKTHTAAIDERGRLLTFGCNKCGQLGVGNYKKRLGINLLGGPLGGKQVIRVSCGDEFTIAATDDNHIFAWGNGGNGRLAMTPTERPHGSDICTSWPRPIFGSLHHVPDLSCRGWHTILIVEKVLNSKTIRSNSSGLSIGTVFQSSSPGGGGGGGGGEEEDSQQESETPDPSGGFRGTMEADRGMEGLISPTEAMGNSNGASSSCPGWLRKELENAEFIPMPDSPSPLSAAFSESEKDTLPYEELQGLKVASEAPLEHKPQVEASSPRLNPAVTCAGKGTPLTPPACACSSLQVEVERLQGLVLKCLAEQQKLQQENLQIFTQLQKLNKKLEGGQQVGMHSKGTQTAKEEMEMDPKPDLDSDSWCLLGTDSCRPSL

Q: `N#Cc1ccc(Oc2nccc(-c3c(-c4ccc(F)cc4)ncn3C3CCNCC3)n2)cc1` was tested. Which inhibition [1] did it give?
A: 5.32%

Q: What about the inhibition [2] of the same compound?
A: 2.19%

Q: And the inhibition [3]?
A: 2.49%

Q: And the inhibition [4]?
A: 4.13%

Q: What about the inhibition [5] of the same compound?
A: 4.63%

Q: What about the inhibition [6] of the same compound?
A: 3.13%

Q: And the inhibition [7]?
A: 3.68%

Q: What about the inhibition [8] of the same compound?
A: 3.62%

Q: And the inhibition [9]?
A: 6.16%

Q: And the inhibition [10]?
A: 9.06%
